Where “and” joins values, the source holds several entries; their conditions need not be identical. Identical values can stand only once. Inconclusive results are not listed. A call without a number means that no potency is given here. Calls of active or inactive are those of the source. Unless noted, calls come from the whole dose curve; as a rule, active = well fitted curve in the direction sought with a large enough effect in the repeat runs; inconclusive = weak or mixed curves; inactive = no such curve, though single readings can be large; an effect the other way counts as inactive or inconclusive.
How the values were obtained:
[1] = qHTS assay to identify small molecule agonists of the RXR signaling pathway - cell viability counter screen (AID 1159529); note: nearly all actives have a fitted effect of over 50% in size; note: potency is the fitted concentration of half-maximal effect
Summary of the method: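 Tox21 10K compounds were tested for cytotoxicity against GeneBLAzer RXR-alpha HEK 293T cells grown in 2% charcoal-stripped FBS. Exposure lasted 16 hr at 37 C, 5% CO2; viability read by CellTiter-Glo luminescence.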

[2] = qHTS assay to identify small molecule antagonists of the retinoid acid receptor (RAR) signaling pathway - cell viability counter screen (AID 1159551); note: nearly all actives have a fitted effect of over 35% in size; note: potency is the fitted concentration of half-maximal effect
Summary of the method: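 Luminescent ATP quantitation (CellTiter-Glo) gave cell viability in C3RL4 cells exposed to test chemicals for 6 h at 37 C alongside 1 uM final retinol.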

[3] = qHTS assay to identify small molecule antagonists of the estrogen related receptor (ERR) signaling pathway - cell viability counter screen (AID 1224818);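 note: series mostly up to about 46 µM; viability measured after 17.5 h of compound exposure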
Summary of the method: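 Multiplexed counter screen to separate cytotoxic compounds from true ERR modulators. ERR cells received DMSO-dissolved compounds after a 6 h pre-incubation, were exposed 17.5 h at 37 C, then assayed with CellTiter-Fluor fluorescence.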

[4] = qHTS assay to identify small molecule antagonists of the estrogen related receptor (ERR) signaling pathway (AID 1224819;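 note: luminescence from an ERR-driven luciferase reporter measured with One-Glo reagent; series mostly up to about 46 µM; nearly all actives have a fitted effect of over 50% in size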)
Summary of the method: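 Seed ERR cells 2,000/well; rest 6 h at 37 C/5% CO2; pin compounds in DMSO; incubate 18 h at 37 C; add One-Glo; wait 30 min at room temperature; measure luminescence.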

[5] = test system: estrogen-related receptor alpha (ERRalpha) with PGC-1alpha coactivator, human; assay: qHTS assay to identify small molecule antagonists of the estrogen related receptor signaling pathway with the pleiotropic PPARgamma coactivator (PGC) (AID 1224821; calls by dose curve;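 note: series mostly up to about 46 µM; lower luminescence signal means antagonism of PGC/ERR signalling; nearly all actives have a fitted effect of over 50% in size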)
Summary of the method: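 Quantitative HTS for antagonism: PGC/ERR cells received compounds after 6 h attachment and were incubated 18 h at 37 C, with luminescence (One-Glo) as the endpoint.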

[6] = qHTS assay to identify small molecule antagonists of the estrogen related receptor signaling pathway with the pleiotropic PPARgamma coactivator (PGC) cell viability counter screen (AID 1224822; note: series mostly up to about 46 µM)
Summary of the method: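 Cells: PGC/ERR, 2,000/well, 1536-well format. Pre-incubation 6 h, 37 C/5% CO2. Compound exposure 17.5 h, 37 C. Detection: CellTiter-Fluor, 30 min, fluorescence.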

[7] = qHTS assay to identify small molecule agonists of the estrogen related receptor signaling pathway with the pleiotropic PPARgamma coactivator (PGC) (AID 1224823)
Summary of the method: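 Cell-based luciferase assay in the NTP-supplied PGC/ERR line, 2,000 cells/well; 18 h compound exposure at 37 C, luminescence after One-Glo.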

[8] = qHTS assay to identify small molecule antagonists of the estrogen related receptor (ERR) signaling pathway from Tox21 library - cell viability counter screen (AID 1224834); note: nearly all actives have a fitted effect of over 30% in size
Summary of the method: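 Fluorescence from CellTiter-Fluor gives the viability read-out, taken 30 min after reagent addition. Before that, ERR cells seeded 6 h earlier were incubated with compounds for 17.5 h at 37 C.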

[9] = molecular target: Luciferin 4-monooxygenase (Photinus pyralis) (UniProt P08659); assay: qHTS assay to identify small molecule inhibitors of firefly luciferase (AID 1224835); note: series mostly up to about 120 µM; nearly all actives have a fitted effect of over 25% in size
Summary of the method: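 Biochemical qHTS: compounds run as interplate titrations against purified firefly enzyme, with D-luciferin and ATP each at its KM concentration. Light output recorded by CCD imaging.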

[10] = qHTS assay to identify small molecule agonists of the constitutive androstane receptor (CAR) signaling pathway - cell viability counter screen (AID 1224836); note: series mostly up to about 92 µM; nearly all actives have a fitted effect of over 45% in size
Summary of the method: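 Fluorescence from CellTiter-Fluor indicates live cells after 23 h exposure. The human hepatoma line expresses hCAR and a CYP2B6-2.2kb reporter. Incubation medium contains 0.75 uM PK11195 (final).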

[11] = qHTS assay to identify small molecule antagonists of the constitutive androstane receptor (CAR) signaling pathway - cell viability counter screen (AID 1224837); note: series mostly up to about 92 µM; nearly all actives have a fitted effect of over 45% in size
Summary of the method: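 HepG2-CYP2B6-hCAR cells, 2500/well, 4 hr pre-incubation; compound titration, 15 conc.; CITCO 50 nM final; 23 hr, 37 C/5% CO2; CellTiter-Fluor, fluorescence intensity.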

[12] = qHTS assay to identify small molecule antagonists of the estrogen related receptor signaling pathway with the pleiotropic PPARgamma coactivator (PGC) from Tox21 10K library - cell viability counter screen (AID 1224840; active = well fitted cell-killing curve with a large enough effect in the repeat runs, not every such curve was filed as active; note: nearly all actives have a fitted effect of over 40% in size)
Summary of the method: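 PGC/ERR cells, 2,000/well; 6 h pre-incubation 37 C/5% CO2; cpd in DMSO via pin tool; 17.5 h 37 C; CellTiter-Fluor, 30 min; fluorescence.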

[13] = qHTS assay to identify small molecule antagonists of the estrogen related receptor signaling pathway with the pleiotropic PPARgamma coactivator (PGC) from Tox21 10K library (AID 1224841; call rule not given here; note: series mostly up to about 92 µM; actives are mostly falling curves and most rising ones were filed inactive; nearly all actives have a fitted effect of over 50% in size)
Summary of the method: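 PGC/ERR cell line, 2,000 cells/well; 6 h pre-incubation 37 C/5% CO2; compounds (DMSO) pinned in; 18 h, 37 C; One-Glo, 30 min RT; luminescence.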

[14] = molecular target: Thyrotropin receptor (Homo sapiens) (UniProt P16473); assay: qHTS assay to identify small molecule agonists of the thyroid stimulating hormone receptor (TSHR) signaling pathway (AID 1224843; calls by dose curve; note: nearly all actives have a fitted effect of over 45% in size; note: potency is the fitted concentration of half-maximal effect)
Summary of the method: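 Steps: seed 800 TSHR-HEK293 cells per well; add test compound and hold 30 min at ambient temperature; dispense cAMP-d2 then anti-cAMP cryptate; incubate 1 h at ambient; measure fluorescence intensity.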

[15] = qHTS assay to identify small molecule agonists of the retinoic acid receptor (RAR) signaling pathway (AID 1159553)
Summary of the method: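 Luminescence from a RARE-driven luciferase reporter in C3RL4 cells served as the read-out, measured after 30 min with detection reagent at room temperature. Compounds in DMSO were applied for 6 hr at 37 C following overnight seeding.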

[16] = molecular target: Nuclear receptor subfamily 1 group I member 3 (Homo sapiens) (UniProt Q14994); assay: qHTS assay to identify small molecule antagonists of the constitutive androstane receptor (CAR) signaling pathway (AID 1224838);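 note: HepG2 cells stably expressing hCAR with CYP2B6 luciferase reporter stimulated by CITCO; nearly all actives have a fitted effect of over 40% in size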
Summary of the method: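 HepG2-CYP2B6-hCAR cells; 4 h pre-incubation; cpd (15 conc) + CITCO 50 nM final; 24 h, 37 C/5% CO2; ONE-Glo, luminescence.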

[17] = molecular target: Nuclear receptor subfamily 1 group I member 3 (Homo sapiens) (UniProt Q14994); assay: qHTS assay to identify small molecule agonists of the constitutive androstane receptor (CAR) signaling pathway (AID 1224839);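 note: HepG2 cells stably carrying human CAR and a CYP2B6 luciferase reporter; series mostly up to about 92 µM; nearly all actives have a fitted effect of over 15% in size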
Summary of the method: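 Stable hCAR/CYP2B6-2.2kb HepG2 line in DMEM with 10% FBS; compounds (15 concentrations) and 0.75 uM PK11195 final, 24 h at 37 C/5% CO2, then ONE-Glo luminescence after 30 min.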

[18] = qHTS assay to identify small molecule antagonists of the retinoic acid receptor (RAR) signaling pathway (AID 1159552; note: nearly all actives have a fitted effect of over 50% in size)
Summary of the method: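 Overnight-plated C3RL4 reporter cells get compound, then retinol to 1 uM final; plates sit 6 hr at 37 C, 5% CO2. A luciferase reagent is added and light output recorded after 30 min at room temperature.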

Chain of Thyrotropin receptor (Homo sapiens) (P16473 whole entry, looked up): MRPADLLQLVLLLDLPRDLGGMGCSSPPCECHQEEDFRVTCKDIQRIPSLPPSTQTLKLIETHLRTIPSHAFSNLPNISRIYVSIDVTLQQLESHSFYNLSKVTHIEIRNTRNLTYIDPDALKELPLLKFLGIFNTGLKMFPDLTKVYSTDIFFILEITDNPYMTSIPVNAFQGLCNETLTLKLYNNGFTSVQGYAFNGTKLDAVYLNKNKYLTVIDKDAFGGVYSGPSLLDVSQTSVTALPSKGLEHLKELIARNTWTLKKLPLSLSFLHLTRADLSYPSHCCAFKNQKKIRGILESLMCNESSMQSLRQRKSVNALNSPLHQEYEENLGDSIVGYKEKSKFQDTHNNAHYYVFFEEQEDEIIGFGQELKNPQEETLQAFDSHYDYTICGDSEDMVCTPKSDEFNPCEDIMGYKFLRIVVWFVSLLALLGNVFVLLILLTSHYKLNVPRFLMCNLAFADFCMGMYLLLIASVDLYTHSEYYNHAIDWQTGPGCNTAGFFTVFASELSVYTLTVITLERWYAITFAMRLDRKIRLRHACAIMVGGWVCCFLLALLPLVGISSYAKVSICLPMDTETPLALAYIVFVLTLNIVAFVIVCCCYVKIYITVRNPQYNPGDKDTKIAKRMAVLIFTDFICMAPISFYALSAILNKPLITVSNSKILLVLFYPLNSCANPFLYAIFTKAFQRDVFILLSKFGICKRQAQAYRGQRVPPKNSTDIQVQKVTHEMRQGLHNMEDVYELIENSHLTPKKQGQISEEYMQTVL
Chain of Luciferin 4-monooxygenase (Photinus pyralis) (P08659 whole entry, looked up): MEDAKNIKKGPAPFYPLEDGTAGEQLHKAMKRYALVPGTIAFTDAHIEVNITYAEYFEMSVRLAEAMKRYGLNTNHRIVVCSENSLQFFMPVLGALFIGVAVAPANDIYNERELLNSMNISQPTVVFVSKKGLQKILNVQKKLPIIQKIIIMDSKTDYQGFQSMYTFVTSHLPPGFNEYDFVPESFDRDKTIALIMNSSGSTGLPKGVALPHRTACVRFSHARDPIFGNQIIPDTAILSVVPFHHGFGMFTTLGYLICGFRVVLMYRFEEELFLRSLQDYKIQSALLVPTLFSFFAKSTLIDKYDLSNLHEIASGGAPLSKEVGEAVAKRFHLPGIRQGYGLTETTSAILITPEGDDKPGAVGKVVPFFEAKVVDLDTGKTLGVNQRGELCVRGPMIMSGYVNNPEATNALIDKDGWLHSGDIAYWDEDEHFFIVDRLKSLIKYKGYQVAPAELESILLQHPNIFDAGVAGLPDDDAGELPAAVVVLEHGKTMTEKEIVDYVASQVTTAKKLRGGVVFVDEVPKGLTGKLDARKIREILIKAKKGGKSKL
Chain of Nuclear receptor subfamily 1 group I member 3 (Homo sapiens) (Q14994 whole entry, looked up): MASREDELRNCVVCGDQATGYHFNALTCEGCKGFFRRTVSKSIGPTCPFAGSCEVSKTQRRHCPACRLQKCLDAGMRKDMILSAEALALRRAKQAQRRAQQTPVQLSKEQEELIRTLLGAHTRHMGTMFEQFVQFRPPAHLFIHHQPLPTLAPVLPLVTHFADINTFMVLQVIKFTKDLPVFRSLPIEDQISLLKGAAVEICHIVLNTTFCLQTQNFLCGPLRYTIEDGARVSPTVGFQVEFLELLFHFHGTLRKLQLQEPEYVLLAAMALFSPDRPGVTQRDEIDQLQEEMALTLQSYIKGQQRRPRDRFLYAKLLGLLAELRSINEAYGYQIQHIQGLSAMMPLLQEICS

Structure (SMILES)	Potency [1]	Potency [2]	outcome [3]	outcome [4]	outcome [5]	outcome [6]	outcome [7]	Potency [8]	Potency [9]	Potency [10]	Potency [11]	Potency [12]	Potency [13]	Potency [14]	Potency [15]	Potency [16]	Potency [17]	Potency [18]
CCC1(C2=NCCN2)Cc2ccccc2O1 (stereo not drawn)	inactive	inactive	inactive	inactive	inactive	inactive	inactive	inactive	inactive	inactive	inactive	inactive	inactive	inactive				
CC[N+]1(CCOC(=O)C(O)(c2ccccc2)c2ccccc2)CCCCC1	inactive	inactive						inactive	inactive	inactive	inactive	inactive		inactive	inactive	inactive	inactive	
CC(C)CCCCCCCOC(=O)c1ccccc1C(=O)OCCCCCCCC(C)C	inactive	inactive						inactive	inactive	inactive	inactive	inactive	inactive	inactive		inactive		
CC(Oc1cc(Cl)c(Cl)cc1Cl)C(=O)O (stereo not drawn)	inactive	inactive						inactive	inactive	inactive	inactive			inactive	inactive	inactive	inactive	
CCOC(=O)C1OC1(C)c1ccccc1 (stereo not drawn)	inactive	inactive						inactive	inactive	inactive	inactive	inactive		inactive		inactive		
Cc1ccc(N)c(C)c1	inactive	inactive						inactive	inactive	inactive	inactive	inactive						
CC(O)CN1CCN(CC(=O)[O-])CCN(CC(=O)[O-])CCN(CC(=O)[O-])CC1.[Gd+3] (stereo not drawn)	inactive	inactive						inactive	inactive	inactive	inactive			inactive				
C[C@]12C=CC3=C4CCC(=O)C=C4CC[C@H]3[C@@H]1CC[C@@H]2O	inactive	inactive						inactive	inactive	inactive	inactive					inactive		
CCOP(=O)(O)C(N)=O	inactive	inactive						inactive	inactive	inactive	inactive	inactive		inactive	inactive	inactive		
CC(C)(C)CC(C)(C)c1ccc(O)cc1	17.4 µM (active) and 23.9 µM (active)	43.3 µM (active)							inactive	inactive	inactive			6.86 µM (active) and 13.3 µM (active)				
NCCc1cc(O)c(O)cc1O	inactive	inactive						inactive	inactive	inactive	inactive	inactive				inactive		
SCc1ccccc1	inactive	inactive						inactive		inactive	inactive	inactive		inactive		inactive		inactive
